Source: PubChem BioAssay
Only some compounds are listed: those with a hit (about 3.5% of all), similar ones and a draw of the others.
BoNT-A LC inh2: BoNT A light chain protease inhibition. multiplex microsphere protease substrate cleavage, flow cytometry. inhibition, % at 10 µM. hit rate 0.17% among 360,000. AID 588499; also: plate controls were buffer without enzyme for full effect and enzyme alone for no effect
Anthrax LF inh2: inhibitors of Bacillus anthracis lethal factor protease | P15917 | AID 588501 | multiplex microsphere protease cleavage assay, LF | inhibition, % at 10 µM | hit rate 0.12% among 360,000; also: plate controls were buffer without enzyme for full effect and enzyme alone for no effect
Autofluor counter: compound fluorescence in toxin protease inhibitor counterscreen. compound autofluorescence counterscreen, microsphere flow cytometry; hits give high values. fluorescence intensity (concentration not given with the values). hit rate 3.1% among 360,000. AID 624483; in the data active = fluorescence intensity above about 16000; inconclusive = no clear call, values can overlap the other calls
BoNT-F LC inh: BoNT F light chain protease inhibition; hit rate 0.22% among 360,000; Multiplex microsphere protease cleavage assay, flow cytometry; AID 588497; inhibition, % at 10 µM; in the data active = inhibition above about 35%, passing the limit was not always enough; inconclusive = no clear call, values can overlap the other calls; also: plate controls were buffer without enzyme for full effect and enzyme alone for no effect
3CLpro inhibitor: SARS-CoV 3CLpro protease inhibition. recombinant SARS-CoV 3CLpro, quenched FRET peptide cleavage. AID 1706. inhibition, % at 6 µM. P0C6X7. hit rate 0.14% among 290,000; in the data active = inhibition above about 12%
Active calls of the source: *; ? = inconclusive; · = no result shown. Rule as the data show it, unless noted: active = inhibition above about 30%; inconclusive = no clear call, values can overlap the other calls; inactive = below that.

SMILES	BoNT-A LC inh2	Anthrax LF inh2	Autofluor counter	BoNT-F LC inh	3CLpro inhibitor
CCOC(=O)C1CCCN(C(=O)c2cc(S(=O)(=O)N3CCCCC3)ccc2C)C1 (centres undefined)	1	1	4294	5	9
CCN=c1scc(-c2ccco2)n1/N=C/c1ccc(OC)c(O)c1	?	-2	24329*	-4	-6
Cc1ccc(S(=O)(=O)Cc2ccc(C(=O)NCCCN3CCCC3=O)o2)cc1	-1	-2	20958*	-2	-1
O=C1NCCCCC1(Cl)Cl	0	-7	3165	-1	·
CC1CCCN(CCOCCOc2ccc(Cl)cc2Br)C1 (centres undefined)	1	-9	21666*	1	2
O=C(c1ccc(N2CCCC2=O)cc1)N1CCN(c2ccc(Cl)cc2)CC1	-8	-2	7836	-10	-1
Nc1nc2ccccc2n1/N=C/c1ccc([N+](=O)[O-])s1	0	1	2340	3	-1
N/C(=N\OC(=O)COc1ccc2ccccc2c1Br)c1ccccn1	-1	-1	4100	-2	6
Cc1ccc(S(=O)(=O)C(CCC(=O)N2CCOCC2)S(=O)(=O)c2ccc(C)cc2)cc1	0	-1	16223*	1	0
COC(=O)c1cnn2c(C)c(Cc3cccc(F)c3)c(C)nc12	-1	-10	4348	-12	4
Cc1n[nH]c(C)c1C(=O)CC1(O)C(=O)N(CCc2ccccc2)c2ccc(Br)cc21 (centres undefined)	0	0	11230	5	2
O=C(CSc1nc2ccccc2s1)c1cc2ccccc2o1	1	-2	23696*	-1	3
CCCCn1c(SCC(=O)NCc2ccccc2)nc2ccc(N3CCOCC3)cc2c1=O	1	-3	7586	3	6
CC(NC(=O)c1ccc(C(C)(C)C)cc1)C(=O)O (centres undefined)	4	1	21690*	4	2
CCCCN(CC)CCNS(=O)(=O)c1ccc2c(c1)oc(=O)n2C	2	2	15823	0	-2
Cc1ccnc(NC(=O)CCC(=O)N(CC(=O)NCCc2ccccc2)c2ccccc2F)c1	3	2	3805	2	2
CCN(CC)C(=O)C1CCCN(c2ccc([N+](=O)[O-])cc2/C=N/NC(=O)c2cccc([N+](=O)[O-])c2)C1 (centres undefined)	0	-2	9352	3	6
COCCNS(=O)(=O)c1ccc2c(c1)C(=O)c1cc(S(=O)(=O)NCCOC)ccc1-2	1	-3	16158*	1	4
COc1ccc(CNC(=O)COC(=O)c2ccc(F)c(S(=O)(=O)N3CCOCC3)c2)cc1	-1	-6	4400	-17	·
CN(C)C(=O)CSc1nnc(-c2ccco2)n1-c1ccccc1	-1	12	3575	1	·
Cn1ccc2c(N3CCCCCCC3)cc3c(c21)C1CCC3O1 (centres undefined)	-1	-7	5470	-6	·
c1ccc(-c2noc(CSc3nnnn3C3CCCCC3)n2)cc1	-1	-2	20752*	-3	-3
CCn1cc(C(=O)OC(C)C(=O)Nc2c(C)n(C)n(-c3ccccc3)c2=O)c(=O)c2ccc(C)nc21 (centres undefined)	0	1	2084	-2	-4
CCOc1cc(C)nc(Oc2ccc(=O)[nH]n2)n1	?	-4	23697*	2	1
Cc1cc2c(cc1C)C(c1cc(Br)ccc1F)CC(=O)N2 (centres undefined)	0	-2	2530	1	7
SMILES	BoNT-A LC inh2	Anthrax LF inh2	Autofluor counter	BoNT-F LC inh	3CLpro inhibitor
Cc1ccc(CNC(=O)C(=O)NCCCn2ccnc2)cc1	-1	0	7776	-6	2
Cc1ccccc1-c1nc(CN2CCC(C(=O)NCC3CCCO3)CC2)c(C)o1 (centres undefined)	-4	-8	25315*	-6	-1
Cc1cc(C)nc(N2CCC(C(=O)NCc3cccs3)CC2)n1	?	0	23240*	-4	5
O=C(OCc1ccccc1Cl)c1ccccc1C(=O)c1ccccc1	1	-4	22408*	0	-4
CCc1nnc(NS(=O)(=O)c2ccc(NC(=O)/C=C/C(=O)O)cc2)s1	-1	2	4099	?	6
Cc1c(C(C)(C)C)c(C=S)n2ccccc12	?	-6	21631*	-8	-2
COc1ccc(/C=N/NC(=O)c2ccc(NC(=O)C3CCCCC3)cc2)cc1O	0	-3	4419	-2	-5
O=C(CCCCCn1c(=S)[nH]c2ccccc2c1=O)NCc1ccc2c(c1)OCO2	-3	-2	23096*	-4	1
Cc1cc(NC(=O)CN2CCN(C)CC2)no1	-1	0	4442	-10	2
COc1ccc(-c2c(NC(=O)C(C)C)n(C)c3ccccc3c2=O)cc1	0	-2	11511	-2	-3
CCOC(=O)C1CCCN(C(=O)CN2C(=O)c3ccccc3C2=O)C1 (centres undefined)	?	-1	20127*	-1	-1
Cc1ccc(-c2nc(CCN3C(=O)c4ccccc4C3=O)cs2)cc1	?	-5	23490*	-4	-2
CC1Cc2ccccc2N1C(=O)COC(=O)c1cccnc1Cl (centres undefined)	?	-2	16252*	2	1
CCN(CC)c1ccc(NC(=O)COC(=O)C23CCC(=O)N2c2ccccc2S3)cc1 (centres undefined)	-1	-9	3880	-13	0
CCC(c1nnnn1C(C)(C)CC)N(CCCN1CCOCC1)Cc1cc2cccc(C)c2[nH]c1=O (centres undefined)	0	-2	11071	4	-5
CCC(=O)N1CCN=C1SCc1ccccc1Cl	0	-4	4308	-4	-1
CC(C)CCNC(=O)CN(CCCN1CCOCC1)C(=O)Cn1nnc(-c2ccc(F)cc2)n1	4	1	22173*	5	1
COc1ccc2nc(NC(=O)CSc3nc(SC)ns3)sc2c1	0	-2	2722	1	4
CCn1nnc(NC(=O)c2cc3ccccc3o2)n1	2	4	21445*	2	-2
COc1c2c(nc3occc13)C(CC=C(C)C)(OC)C(=O)C=C2 (centres undefined)	-3	-14	3226	-19	2
Cc1cc(C)n2nc(-c3ccc(Br)cc3)cc2n1	4	-2	3452	-7	1
CCC(=O)N1CCc2cc(S(=O)(=O)CCC(=O)Nc3cccc(C)n3)ccc21	0	-1	2151	4	-6
CCCCCC1CC(CC#CCN2CCOCC2)C(=O)O1 (centres undefined)	4	-1	21965*	6	-3
O=C(CCCCCN1C(=O)c2ccccc2C1=O)Nc1ccc(S(=O)(=O)N2CCCCC2)cc1	?	-1	21502*	2	6
Cc1ccc(-c2nnc(CSc3nnc(C)s3)o2)cc1	1	-2	22331*	2	1
CCC(=O)NC1(C(F)(F)F)C(=O)Nc2c1c(=O)n(C)c(=O)n2C (centres undefined)	0	-2	23514*	0	0
Cc1cc(NC(=O)c2ccc(NC(=O)CC(C)C)cc2)no1	5	-4	19975*	9	-1
COc1ccccc1/C=C/C=C1\Oc2c(ccc(O)c2CN2CCN(CCO)CC2)C1=O	31*	12	2160	1	6
CCC(=O)c1ccc(N2CCCCC2)c(F)c1	0	-2	2659	-2	3
